The nature of assay [1]: NCI Yeast Anticancer Drug Screen. Data for the rad50 strain (AID 155).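 Also: 0% = growth of vehicle-only cultures of the same strain.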 The conditions noted are these: S. cerevisiae rad50 strain growth inhibition, active compounds read high. The method, boiled down:
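Genetically altered yeast (DNA repair pathway); compound treatment; growth inhibition vs vehicle ctrl.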

Assay [2] can be described thus: NCI Yeast Anticancer Drug Screen. Data for the mec2-1 strain (AID 157). The conditions noted are these: S. cerevisiae mec2-1 strain, active compounds read high. The method, boiled down: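 Using mec2-1 yeast: add compound, measure growth, express inhibition versus vehicle-treated cultures.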
The nature of assay [3]: NCI Yeast Anticancer Drug Screen. Data for the sgs1 mgt1 strain (AID 161).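 Also: 0% = growth of cultures given vehicle only.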 The conditions noted are these: S. cerevisiae sgs1 mgt1 strain, active compounds read high. The method, boiled down:
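Growth of a repair-deficient yeast mutant was monitored after compound treatment and expressed as inhibition relative to vehicle-treated cultures.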

A short description of assay [4]: NCI Yeast Anticancer Drug Screen. Data for the cln2 rad14 strain (AID 165).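 Also: 0% = growth equal to vehicle treated cultures.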 The conditions noted are these: S. cerevisiae cln2 rad14 strain, active compounds read high. The procedure, abridged: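 Yeast strain cln2 rad14, bearing defects in cell cycle control and DNA repair, serves as the test system; values reflect growth inhibition compared with vehicle.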
Assay [5] can be described thus: NCI Yeast Anticancer Drug Screen. Data for the bub3 strain (AID 167). The conditions noted are these: S. cerevisiae bub3 mutant strain, active compounds read high. The method, boiled down: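 Yeast carrying a defined mutation is treated with each compound, and growth is compared with that of vehicle-exposed cells to give inhibition.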
Assay [6] is described as follows: NCI Yeast Anticancer Drug Screen. Data for the mlh1 rad18 strain (AID 175). The conditions noted are these: S. cerevisiae mlh1 rad18 strain growth inhibition, active compounds read high. The procedure, abridged: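 Steps: expose repair-defective yeast to compound; measure growth; express inhibition against vehicle-treated controls.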
Where [7] appears, read: at 5.0 µM (retest, dose inferred, filed as 0.5).
Where [8] appears, read: at 50.0 µM (retest, dose inferred, filed as 5.0).

Structures are written as SMILES. About 79,000 compounds went through this panel and 15% of them were active in at least one assay; those are over-represented in the sample as a whole. A number with no mark means an inactive call. Calls of active or inactive are those of the source. Rule as the data show it: active = growth inhibition above about 70%; inactive = the rest.

For `O=C1OC(=O)C2C=CC=CC12` (stereo not given), the growth inhibition was 2% in assay [1] (setting [7]); -5% in assay [1] (setting [8]); 50% in assay [1] (at 50.0 µM); -1% in assay [2] (setting [7]); -9% in assay [2] (setting [8]); -8.45% in assay [2] (at 50.0 µM). Also, the growth inhibition was 2% in assay [3] (setting [7]); 4% in assay [3] (setting [8]); -7.9% in assay [3] (at 50.0 µM); -1% in assay [4] (setting [7]); -6% in assay [4] (setting [8]); -74.8% in assay [4] (at 50.0 µM). Besides, the growth inhibition in assay [5] (setting [7]) is -3%; in assay [5] (setting [8]) it was 2%; in assay [5] (at 50.0 µM), 6.15%; in assay [6] (setting [7]), 14%; in assay [6] (setting [8]), 2%; in assay [6] (at 50.0 µM), -12.2%.

In the case of `COC(=O)c1nc(N)nc(C(=O)OC)c1C(=O)c1ccccc1`, the growth inhibition was 0% in assay [1] (setting [7]); 21% in assay [1] (setting [8]); -32.9% in assay [1] (at 50.0 µM); 22% in assay [2] (setting [7]); -5% in assay [2] (setting [8]); -13.3% in assay [2] (at 50.0 µM). In addition, the growth inhibition in assay [3] (setting [7]) was 30%; in assay [3] (setting [8]), 20%; in assay [3] (at 50.0 µM), -29.4%; in assay [4] (setting [7]), -13%; in assay [4] (setting [8]), 1%; in assay [4] (at 50.0 µM) it was 42.7%. Also, the growth inhibition in assay [5] (setting [7]) was -3%; in assay [5] (setting [8]), 0%; in assay [5] (at 50.0 µM), -24.6%; in assay [6] (setting [7]), -2%; in assay [6] (setting [8]), -5%; in assay [6] (at 50.0 µM) it was 0%.

On to `COc1ccc(Br)c2c1CC(C(=O)O)CC2` (stereo not given), for which the growth inhibition in assay [1] (setting [7]) is -29%; in assay [1] (setting [8]) it was -23%; in assay [1] (at 50.0 µM), 8%; in assay [2] (setting [7]) it was -26%; in assay [2] (setting [8]), 26%; in assay [2] (at 50.0 µM) it was 4.05%. Further, the growth inhibition in assay [3] (setting [7]) was -33%; in assay [3] (setting [8]) it was -22%; in assay [3] (at 50.0 µM), -10.1%; in assay [4] (setting [7]) it was 6%; in assay [4] (setting [8]) it was 6%; in assay [4] (at 50.0 µM) it was -17.2%. The growth inhibition in assay [5] (setting [7]) was -13%; in assay [5] (setting [8]), 13%; in assay [5] (at 50.0 µM), 11.9%; in assay [6] (setting [7]), -20%; in assay [6] (setting [8]), -19%; in assay [6] (at 50.0 µM), 2.8%.

In the case of `O=C(c1cc2c(C(F)(F)F)onc2c2ccccc12)C(F)(F)F`, the growth inhibition in assay [1] (setting [7]) was -8%; in assay [1] (setting [8]) it was 5%; in assay [1] (at 50.0 µM), 76.7% (active); in assay [2] (setting [7]), -17%; in assay [2] (setting [8]), 9%; in assay [2] (at 50.0 µM), 44.9%. The growth inhibition in assay [3] (setting [7]) is -8%; in assay [3] (setting [8]), -2%; in assay [3] (at 50.0 µM) it was 50.6%; in assay [4] (setting [7]), 0%; in assay [4] (setting [8]) it was 28%; in assay [4] (at 50.0 µM) it was 64.8%. The growth inhibition in assay [5] (setting [7]) was 12%; in assay [5] (setting [8]), 42%; in assay [5] (at 50.0 µM), 38.9%; in assay [6] (setting [7]), 0%; in assay [6] (setting [8]), 26%; in assay [6] (at 50.0 µM) it was 36.4%.

For the molecule `CCN(CC)CCCNc1ccc([N+](=O)[O-])c2nc3ccc(OC)cc3c(N)c12`, the growth inhibition in assay [1] (setting [7]) was -13%; in assay [1] (setting [8]) it was 62%; in assay [1] (at 50.0 µM), 44.2%; in assay [2] (setting [7]) it was -20%; in assay [2] (setting [8]) it was 27%; in assay [2] (at 50.0 µM), -5.3%. The growth inhibition in assay [3] (setting [7]) was -7%; in assay [3] (setting [8]) it was 44%; in assay [3] (at 50.0 µM), 79.2% (active); in assay [4] (setting [7]) it was 2%; in assay [4] (setting [8]), 31%; in assay [4] (at 50.0 µM), 19.6%. The growth inhibition was -11% in assay [5] (setting [7]); 54% in assay [5] (setting [8]); 13.6% in assay [5] (at 50.0 µM); -39% in assay [6] (setting [7]); 74% (active) in assay [6] (setting [8]); 62% in assay [6] (at 50.0 µM).

`O=C(OC1C=C=CS(=O)(=O)CC#C/C=C\1)c1cnc2ccccc2n1` (stereo not given): the growth inhibition in assay [1] (setting [7]) is 15%; in assay [1] (setting [8]), 96% (active); in assay [1] (at 50.0 µM), 76.9% (active); in assay [2] (setting [7]) it was -17%; in assay [2] (setting [8]) it was 95% (active); in assay [2] (at 50.0 µM), 75.8% (active). The growth inhibition in assay [3] (setting [7]) is -28%; in assay [3] (setting [8]) it was 91% (active); in assay [3] (at 50.0 µM) it was 74.3% (active); in assay [4] (setting [7]) it was 15%; in assay [4] (setting [8]), 90% (active); in assay [4] (at 50.0 µM), 78.5% (active). For the same molecule, the growth inhibition in assay [5] (setting [7]) is -36%; in assay [5] (setting [8]) it was 94% (active); in assay [5] (at 50.0 µM), 79.5% (active); in assay [6] (setting [7]), 19%; in assay [6] (setting [8]) it was 97% (active); in assay [6] (at 50.0 µM), 69.3%.

For the molecule `Oc1cc(Br)ccc1/C=N/Nc1ccccn1`, the growth inhibition in assay [1] (setting [7]) is -8%; in assay [1] (setting [8]) it was 46%; in assay [1] (at 50.0 µM), -38.4%; in assay [2] (setting [7]), -11%; in assay [2] (setting [8]) it was 60%; in assay [2] (at 50.0 µM) it was -13.6%. Besides, the growth inhibition in assay [3] (setting [7]) is -19%; in assay [3] (setting [8]), 6%; in assay [3] (at 50.0 µM) it was 15.6%; in assay [4] (setting [7]) it was -1%; in assay [4] (setting [8]) it was 53%; in assay [4] (at 50.0 µM), -21.8%. The growth inhibition in assay [5] (setting [7]) was 0%; in assay [5] (setting [8]), 46%; in assay [5] (at 50.0 µM), -3.4%; in assay [6] (setting [7]) it was -10%; in assay [6] (setting [8]), 27%; in assay [6] (at 50.0 µM), 1.05%.

In the case of `COC(=O)Cc1cn[nH]c1C(=O)OC`, the growth inhibition in assay [1] (setting [7]) is -147%; in assay [1] (setting [8]) it was 8%; in assay [1] (at 50.0 µM), 9.2%; in assay [2] (setting [7]), -51%; in assay [2] (setting [8]), -45%; in assay [2] (at 50.0 µM), 0.7%. Besides, the growth inhibition in assay [3] (setting [7]) is -65%; in assay [3] (setting [8]) it was -48%; in assay [3] (at 50.0 µM), 1.7%; in assay [4] (setting [7]) it was -66%; in assay [4] (setting [8]), -52%; in assay [4] (at 50.0 µM), 29.6%. For the same molecule, the growth inhibition in assay [5] (setting [7]) was -68%; in assay [5] (setting [8]), -54%; in assay [5] (at 50.0 µM) it was -15.2%; in assay [6] (setting [7]) it was -117%; in assay [6] (setting [8]), -94%; in assay [6] (at 50.0 µM) it was 9.75%.

For `O=[N+]([O-])c1ccc(O)c(-c2ccccc2)c1`, the growth inhibition is 3% in assay [1] (setting [7]); 99% (active) in assay [1] (setting [8]); 99.3% (active) in assay [1] (at 50.0 µM); -31% in assay [2] (setting [7]); 99% (active) in assay [2] (setting [8]); 99.7% (active) in assay [2] (at 50.0 µM). The growth inhibition in assay [3] (setting [7]) was 6%; in assay [3] (setting [8]) it was 99% (active); in assay [3] (at 50.0 µM), 98.8% (active); in assay [4] (setting [7]) it was 6%; in assay [4] (setting [8]), 99% (active); in assay [4] (at 50.0 µM), 98.7% (active). Moreover, the growth inhibition in assay [5] (setting [7]) was -2%; in assay [5] (setting [8]), 98% (active); in assay [5] (at 50.0 µM) it was 99.2% (active); in assay [6] (setting [7]) it was 5%; in assay [6] (setting [8]) it was 99% (active); in assay [6] (at 50.0 µM) it was 99.2% (active).

Take `Cc1cc(OC(=O)CCl)ccc1C(C)(C)C`: the growth inhibition in assay [1] (setting [7]) was 1%; in assay [1] (setting [8]), 12%; in assay [1] (at 50.0 µM) it was 56.4%; in assay [2] (setting [7]), 2%; in assay [2] (setting [8]) it was 13%; in assay [2] (at 50.0 µM) it was 40.5%. For the same molecule, the growth inhibition is 0% in assay [3] (setting [7]); 1% in assay [3] (setting [8]); 56.4% in assay [3] (at 50.0 µM); 5% in assay [4] (setting [7]); 5% in assay [4] (setting [8]); 5.5% in assay [4] (at 50.0 µM). Further, the growth inhibition in assay [5] (setting [7]) is 0%; in assay [5] (setting [8]) it was 5%; in assay [5] (at 50.0 µM), 30.5%; in assay [6] (setting [7]), 2%; in assay [6] (setting [8]) it was 18%; in assay [6] (at 50.0 µM) it was 84.6% (active).
